High-throughput results (PubChem)
EPAC1 agonist – qHTS for Agonist of cAMP-regulated guanine nucleotide exchange factor 3 (EPAC1): primary screen; AID 720707, 2013; EPAC1 agonist qHTS, biochemical assay; response scale: 100% = response to 6.5 mM cAMP; Rap guanine nucleotide exchange factor 3 (Homo sapiens), O95398; Potency, µM (doses to about 154 µM), for inactives: at the highest dose activation, actives largely listed as activators; actives 0.073% (n = 360,000); also: potency is read from the fitted curve at half-maximal effect; nearly all actives have a fitted effect of over 60% in size
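Nucleotide exchange by EPAC1 (100 nM) on Rap1B–BODIPY-GDP (250 nM) in the presence of 50 uM GDP is tracked fluorescently at 480/540 nm over 30 min. Signals are normalized to a 6.5 mM cAMP control.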
EPAC2 ag – qHTS for Agonist of cAMP-regulated guanine nucleotide exchange factor 4 (EPAC2): primary screen; EPAC2 activation, biochemical qHTS; response scale: 100% = 6.5 mM cAMP response; actives 0.079% (n = 360,000); Rap guanine nucleotide exchange factor 4 (Homo sapiens), Q8WZA2; Potency, µM (titrated, usually from 154 µM), without a hit: top-dose activation, usual class: activators; AID 720711, 2013; also: potency is read from the fitted curve at half-maximal effect; nearly all actives have a fitted effect of over 50% in size
Target sequence (Q8WZA2 whole entry, looked up): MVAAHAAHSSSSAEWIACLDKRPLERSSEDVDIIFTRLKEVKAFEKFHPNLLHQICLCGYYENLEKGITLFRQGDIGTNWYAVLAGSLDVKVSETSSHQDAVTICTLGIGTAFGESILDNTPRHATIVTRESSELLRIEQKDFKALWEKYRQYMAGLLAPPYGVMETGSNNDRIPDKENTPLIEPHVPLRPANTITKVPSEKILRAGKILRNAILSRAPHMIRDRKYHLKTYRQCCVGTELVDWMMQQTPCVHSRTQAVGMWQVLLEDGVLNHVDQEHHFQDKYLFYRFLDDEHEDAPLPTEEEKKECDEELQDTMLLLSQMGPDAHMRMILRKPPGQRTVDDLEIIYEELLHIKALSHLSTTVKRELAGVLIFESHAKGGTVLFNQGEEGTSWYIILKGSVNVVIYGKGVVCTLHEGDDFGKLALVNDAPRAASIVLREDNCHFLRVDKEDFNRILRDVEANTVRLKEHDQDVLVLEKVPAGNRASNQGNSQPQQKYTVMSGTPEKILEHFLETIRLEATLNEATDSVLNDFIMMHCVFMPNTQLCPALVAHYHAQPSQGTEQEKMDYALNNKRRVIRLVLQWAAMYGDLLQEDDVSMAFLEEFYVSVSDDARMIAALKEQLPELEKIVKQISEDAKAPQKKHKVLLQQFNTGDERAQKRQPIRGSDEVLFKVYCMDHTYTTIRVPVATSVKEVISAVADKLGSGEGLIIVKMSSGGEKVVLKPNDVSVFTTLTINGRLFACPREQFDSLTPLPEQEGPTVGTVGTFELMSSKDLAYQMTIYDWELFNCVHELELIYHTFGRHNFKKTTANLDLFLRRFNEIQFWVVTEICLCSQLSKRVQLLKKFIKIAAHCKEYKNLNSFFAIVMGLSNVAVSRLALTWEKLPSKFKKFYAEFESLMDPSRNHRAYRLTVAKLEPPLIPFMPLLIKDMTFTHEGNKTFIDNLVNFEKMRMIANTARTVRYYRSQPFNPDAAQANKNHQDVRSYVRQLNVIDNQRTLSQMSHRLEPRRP
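Compounds were titrated in qHTS against a Rap1B-BODIPY-GDP (250 nM) complex with EPAC2 (100 nM) and GDP (50 uM). BODIPY-GDP release tracked at 480/540 nm over 30 min at room temperature, normalized to 6.5 mM cAMP.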
FBPA coupling cs – qHTS Assay for Inhibitors of Fructose-1,6-bisphosphate Aldolase from Giardia Lamblia: Coupling assay counterscreen; coupling enzyme system counterscreen, AmpLite Red fluorescence; activity change, negative = inhibition, % at 58.2 µM, hits read low; actives 0.67% (n = 290,000); in the data active = activity change below about -30%; also: % is scaled to controls: 0 for no effect and ±100 for the full control effect
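Coupling enzymes only (glyceraldehyde-3-phosphate) + compound, at 57.5 uM final, 10 min RT; add substrate/coupling/AmpLite Red mix, 20 min RT; fluorescence ex 525/em 598 nm. Actives flag coupling-system interference.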
EPAC1 antag – qHTS for Antagonist of cAMP-regulated guanine nucleotide exchange factor 3 (EPAC1): primary screen; EPAC1 GEF assay, Rap1b-BODIPY-GDP exchange fluorescence; Potency, µM (top dose mostly 115 µM), for the others: at the highest dose activity change, negative = inhibition, hits mostly inhibitors; actives 0.14% (n = 360,000);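 also: potency is read from the fitted curve at half-maximal effect; plate controls were vehicle for no effect and positive control for full effect; nearly all actives have a fitted effect of over 50% in size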
USP1 inh – Inhibitors of USP1/UAF1: Primary Screen; actives 0.23% (n = 390,000); Potency, µM (doses to about 57.1 µM), without a hit: top-dose activity change, negative = inhibition, hits mostly inhibitors; Ubiquitin carboxyl-terminal hydrolase 1 (Homo sapiens), O94782; recombinant USP1/UAF1, Ub-Rhodamine cleavage fluorescence; also: potency is read from the fitted curve at half-maximal effect; % is scaled to controls: 0 for no effect and ±100 for the full control effect; nearly all actives have a fitted effect of over 60% in size
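High-throughput fluorogenic screen: 1nM USP1/UAF1 complex, Ub-Rho substrate 150nM final, 50mM HEPES pH 7.8 with 0.5mM EDTA, 0.1 mg/ml BSA, 1mM TCEP and 0.01% Tween-20.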
EPAC2 antag – qHTS for Antagonist of cAMP-regulated guanine nucleotide exchange factor 2 (EPAC2): primary screen | AID 720708, 2013 | actives 0.18% (n = 360,000) | Potency, µM (doses to about 114 µM), without a hit: at the top dose activity, negative = inhibition, most hits filed as inhibitors | EPAC2 GEF exchange of Rap1B-BODIPY-GDP, fluorescence | Rap guanine nucleotide exchange factor 4 (Homo sapiens), Q8WZA2; also: potency is read from the fitted curve at half-maximal effect; % is scaled to controls: 0 for no effect and ±100 for the full control effect; nearly all actives have a fitted effect of over 45% in size
Active calls of the source: *; i = inactive; ? = inconclusive; nt = not tested or not shown; [ ] = remark or other dose. Rows were chosen to be rich in hits. Some 0.87% of all compounds tested hit in one or more screens of this group. Unless noted, calls follow the shape of the dose curve; as a rule, active = well fitted curve in the direction sought with a large enough effect; inconclusive = small, poorly fitted or top-dose-only effect, or another doubt; inactive = no such curve, though single readings can be large; an effect the other way counts as inactive or inconclusive.

SMILES	EPAC1 agonist	EPAC2 ag	FBPA coupling cs	EPAC1 antag	USP1 inh	EPAC2 antag
COc1ccc(Br)cc1[C@@H]1Nc2ccc(C(=O)O)cc2[C@@H]2C=CC[C@@H]21	nt	nt	nt	nt	-23%	nt
CSc1nnc(-c2ccccc2)c(-c2ccccc2)n1	18%	10%	5	6%	-22%	?
Cc1ccc2occ(/C=N/NC(=O)c3ccccc3Br)c(=O)c2c1	-9%	9%	3	-9%	-12%	10%
C#CCOCCOCCOCCNc1nc(N2CCN(C(=O)CCCCCCCCCCNC(=O)Cn3cc(C[C@@H](C)O)nn3)CC2)nc(N2CCN(C(=O)CCCCCCCCCCNC(=O)[C@@H]([C@H](C)CC)n3cc(CCCCCN)nn3)CC2)n1	19%	16%	nt	50µM*	?	-28%
CC(=O)N(C1=C(N2CCOCC2)C(=O)c2ccccc2C1=O)c1ccc(C(=O)O)cc1	-14%	5%	-54*	-20%	?	-4%
CCN(CC)S(=O)(=O)c1ccc(Cl)c(OC)c1	4%	3%	0	-9%	1%	0%[57.1 µM]
COc1cc(/C=C(\C#N)C(=O)NCCc2ccccc2)cc(OC)c1O	-1%	8%	-3	3%	-24%	4%
COc1cc(CNCc2ccccn2)ccc1OCc1ccc(Cl)c(Cl)c1	-5%	2%	0	-28%	-16%	-7%
O=C(CNc1cccc2ccccc12)N/N=C/c1cccc(Oc2ccccc2)c1	4%	8%	-32*	-5%	-15%	-11%
CC1=C(C(=O)Nc2ccc(F)cc2F)C2(CCCCCC2)OC1=O	nt	nt	nt	nt	-31%	nt
N#Cc1cccc(N=Cc2c(O)ccc3ccccc23)c1	-9%	12%	-38*	-21%	-17%	6%
Nc1ccc(-c2c3ccc(=O)cc-3oc3cc(O)ccc23)cc1C(=O)O	100µM*	100µM*	1	i	22µM*	i
CCOC(=O)C1=C(C)N=c2sc(=Cc3cc(Cl)c(OCC(=O)O)c(Cl)c3)c(=O)n2C1c1cccc(OC)c1 (stereo not given)	18%	4%	nt	?	nt	25µM*
O=C(c1ccc(-c2ccccc2)cc1)N1CCN(c2ncccn2)CC1	0%	5%	-75*	-12%	0%	-7%
Cc1ccc(CN2CCSc3ccc(C(=O)NCCc4ccccc4)cc32)cc1	nt	nt	nt	nt	-16%	nt
Cc1ccc(S(=O)(=O)Nc2cccc3ncccc23)s1	11%	9%	-40*	9%	-23%	7%
CN(C)[C@H]1C(=O)C(C(=O)NCN2CCCC2)=C(O)[C@]2(O)C(=O)C3=C(O)c4c(O)cccc4[C@@](C)(O)[C@H]3C[C@@H]12	nt	nt	-36*	nt	nt	nt
COc1ccc(C(C)=O)cc1CC(=O)N(Cc1ccccc1)c1ccccc1	8%	3%	-2	6%	-21%	-22%
CCc1ccc(NC(=O)/C(C#N)=C/c2cc3ccc(C)cc3nc2N2CCOCC2)cc1	-1%	100µM*	1	7%	-22%	8%
CCCCn1c(N)c(N(CCOC)C(=O)C2CCN(S(=O)(=O)c3ccc(C)c(C)c3)CC2)c(=O)[nH]c1=O	-51%	10%	nt	7%	-15%	2%
CCOC(=O)c1ccc(-c2c(-c3cc(OC)c(OC)c(OC)c3)noc2C)cc1F	-6%	9%	-1	-11%	1%	-21%
O=C(O)C1=C[C@H](c2ccc(F)cc2)C[C@H](OCc2ccc(CO)cc2)O1	9%	14%	7	2%	-10%	20%
COC(=O)c1cc(C#N)c(N(C)Cc2ccccc2)nc1C	7%	14%	2	-5%	-16%	-17%
CC(=O)c1ccc(NC(=O)C2Cc3ccccc3N2C(=O)c2ccccc2)cc1 (stereo not given)	nt	nt	nt	nt	2%	nt
CCCN(CC(=O)Nc1ccccc1C)C(=O)c1cc(C)oc1C	10%	6%	nt	10%	-9%	6%
SMILES	EPAC1 agonist	EPAC2 ag	FBPA coupling cs	EPAC1 antag	USP1 inh	EPAC2 antag
CCNC1=C(Cl)C(=O)c2ccccc2C1=O	-4%	-6%	-33*	-9%	?	-4%
c1coc(-c2nnc(-c3ccco3)nn2)c1	-5%	9%	-44*	?	25µM*	17%
O=C(O)c1cc(Cl)ccc1-c1ccc(/C=C/c2cc(C(F)(F)F)[nH]c(=O)n2)o1	89µM*	100µM*	6	473%	28µM*	273%
O=C(Nc1cccc(S(=O)(=O)NC2=NCCC2)c1)c1cc(=O)[nH]c2ccccc12	-7%	6%	nt	0%	-14%	6%
Oc1ccc(/C=N/NC(=S)Nc2cccnc2)c(O)c1O	7%	5%	-63*	?	?	-9%
CSc1nc(-c2ccco2)nn1S(=O)(=O)c1ccccc1	nt	nt	-1	nt	nt	nt
O=C1c2ccccc2C(=O)c2c1cccc2N1CCCC1	8%	19%	-20	-20%	?	-16%
Cc1ccc2c(c1)c(=O)c1c3n2CCN(C(=O)CCl)C3CC1 (stereo not given)	1%	-11%	-42*	-13%	32µM*	14%
CCOC(=O)c1sc(N)c(C(N)=O)c1C	7%	3%	-33*	12%	-24%	-1%
CCc1nc2ccc(C(=O)N(C)CCCN(C)C)cn2c1N(C=O)CCC(C)C	-6%	9%	nt	0%	nt	5%
CC(=O)N1N=C(c2cccc([N+](=O)[O-])c2)OC1c1ccc(Br)cc1 (stereo not given)	-2%	11%	0	-8%	-20%	-4%
COc1ccc2c(c1)C1=C(CC2)C(c2ccc(C)cc2)NC(=S)N1 (stereo not given)	10%	15%	-3	-21%	1%	-8%
Cc1ccc(C)c2[nH]c(=O)c(CN(Cc3nnnn3C3CCCCC3)CC3CCCO3)cc12 (stereo not given)	-2%	-3%	-37*	2%	-19%	-1%
CCOC(=O)N1CCN(C(=O)c2ccc(Cn3c(=S)[nH]c4cc(C(=O)OC)ccc4c3=O)cc2)CC1	-6%	-1%	nt	2%	-23%	18%
O=C(O)C(O)c1ccco1 (stereo not given)	-5%	-3%	0	-11%	0%	25%
Oc1cccc(/C=N/NC(=S)Nc2cccnc2)c1O	-7%	4%	-11	11µM*	-21%	9%
O=C(Nc1ccccc1N1CCOCC1)c1cccc2c(Br)cccc12	-5%	-2%	1	-10%	-18%	14µM*
CC(C)N(C(=O)Nc1ccc2nsnc2c1)C(C)C	17%	?	-37*	?	6.3µM*	?
Cc1ccc2nc(C)/c(=N\O)c(C)nc2c1	13%	1%	nt	0%	-8%	-3%
